Eya2 inh: qHTS Assay for Inhibitors of the Phosphatase Activity of Eya2 | Protein phosphatase EYA2 (Homo sapiens), O00167 | recombinant Eya2, OMFP fluorescence dephosphorylation (OMFP is methylfluorescein phosphate) | Potency, µM (titrated, usually from 76.9 µM), usual class: inhibitors | 0.006% of 330,000 active | AID 488837, 2010
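Eya2 (0.2 uM) preincubated 10 min at ambient with compound, then OMFP substrate added at 50 uM; 10 min reaction in 50 mM HEPES pH 7.5, 50 mM NaCl, 5 uM MgCl2, 0.05% BSA, 1 mM DTT. Fluorescence read at Ex 485/Em 525 nm.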
rTrxR1 inhibitor: qHTS Assay for Inhibitors of Mammalian Selenoprotein Thioredoxin Reductase 1 (TrxR1): qHTS. Thioredoxin reductase 1, cytoplasmic (Rattus norvegicus), O89049. recombinant rTrxR1, NADPH fluorescence consumption, selenite substrate. Potency, µM (titrated, usually from 114 µM), most hits filed as inhibitors. 1% of 390,000 active. AID 588453, 2011; further: nearly all actives have a fitted effect of over 65% in size
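Rat TrxR1 (90 nM in the dispensed reagent) was pre-reduced with 400 uM NADPH for 5 min at room temperature, then incubated with compound for 15 min. After 400 uM selenite was added, NADPH fluorescence (Ex 340/Em 450 nm) was followed for 8 min.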
Six1-Eya2 blk: qHTS Assay for Inhibitors of the Six1/Eya2 Interaction | Homeobox protein SIX1 (Homo sapiens) + Protein phosphatase EYA2 (Homo sapiens), … | AlphaScreen GST-Six1/His-Eya2 binding, biochemical; hits give low values | activity change, % (no concentration beside the values) | 0.56% of 360,000 active | AID 651725, 2012; in the data active means activity change below about -65%; inconclusive means mostly about -30% to -63%
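GST-Six1 + His-Eya2 (5X stock: 250/500 nM); Tris pH 8.0, 300 mM NaCl, 0.05% BSA, 0.02% Tween 20; GSH donor/Ni acceptor beads; 1 h 37 °C dark; AlphaScreen readout.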
CtBP-E1A blk: qHTS Assay for Inhibitors of the CtBP/E1A Interaction; AID 651724, 2012; 0.49% of 340,000 active; activity change, % (concentration not given with the values); AlphaScreen GST-E1A/His-CtBP binding, 1536-well; hits give low values; in the data active means activity change below about -65%; inconclusive means mostly about -30% to -63%
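Steps: dispense buffer (Tris pH 8.0, NaCl 300 mM, TCEP 1 mM, BSA, Tween 20); add 5X protein mix (GST-E1A, His-CtBP, 125 nM each); pin 23 nL compound; 2 h at 37 °C, dark; add 5X beads (50 ug/mL); 1 h; read.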
GALK inhibitor: qHTS Assay for Inhibitors of Human Galactokinase (GALK) | Potency, µM (series often up to 57.5 µM), usual class: inhibitors | 0.007% of 270,000 active | P51570 | Purified GALK, Kinase-Glo residual ATP luminescence
Target sequence (P51570 whole entry, looked up): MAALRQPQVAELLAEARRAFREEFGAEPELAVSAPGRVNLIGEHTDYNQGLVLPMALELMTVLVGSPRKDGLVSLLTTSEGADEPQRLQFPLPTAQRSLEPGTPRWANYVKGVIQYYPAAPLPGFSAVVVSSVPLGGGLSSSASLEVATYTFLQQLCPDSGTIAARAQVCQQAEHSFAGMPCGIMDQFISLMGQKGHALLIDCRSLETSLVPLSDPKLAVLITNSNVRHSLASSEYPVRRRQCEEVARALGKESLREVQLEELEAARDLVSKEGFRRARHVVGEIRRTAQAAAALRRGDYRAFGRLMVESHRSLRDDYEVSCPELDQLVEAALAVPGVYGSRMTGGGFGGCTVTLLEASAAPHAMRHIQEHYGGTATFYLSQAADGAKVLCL
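GALK at 5 nM final was combined with compound, 35 uM ATP and 100 uM galactose in HEPES pH8.0 with MgCl2 and DTT. The reaction ran one hour at room temperature before luminescent ATP detection.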
TrxR1 substrate: qHTS Assay for Substrates of Mammalian Selenoprotein Thioredoxin Reductase 1 (TrxR1): qHTS; Thioredoxin reductase 1, cytoplasmic (Rattus norvegicus), O89049; purified TrxR1 substrate turnover, NADPH consumption readout; Potency, µM (series often up to 114 µM); 0.01% of 390,000 active; further: nearly all actives have a fitted effect of over 50% in size
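Rat TrxR1, dispensed at 90 nM, was prereduced with 400 uM NADPH (final) for 5 min at ~22 deg C, then incubated with compound 15 min before 400 uM selenite. A first-read NADPH fluorescence drop versus no-compound background flagged substrates.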
Numbers stand for hits; . = inactive; ? = inconclusive; / = no result given; ! = not active in a repeat. The list is not random: actives were taken first. Their share in the collection is about 1.5%. Unless noted, the call rests on the fitted dose curve; in most records, active means well fitted curve in the direction sought with a large enough effect; inconclusive means small, poorly fitted or top-dose-only effect, or another doubt; inactive means no such curve, though single readings can be large; an effect the other way counts as inactive or inconclusive.

SMILES	Eya2 inh	rTrxR1 inhibitor	Six1-Eya2 blk	CtBP-E1A blk	GALK inhibitor	TrxR1 substrate
O=C(NNC(=S)NC(=O)c1ccc(F)cc1)c1cccnc1	.	?	.	.	.	.
COc1ccc(OC)c(/C=C/C(=O)OCC(=O)N2CCCC2)c1	.	.	.	/	/	.
CCSc1nnc(NC(=O)c2nc(S(=O)(=O)Cc3ccc(F)cc3)ncc2Cl)s1	.	25.1µM	.	.	.	.
CCOC(=O)c1cc(C)sc1NC(=O)CN1CCN(C(=O)c2ccco2)CC1	.	.	.	.	.	.
COc1cc(/C=N/Nc2ncnc3sc4c(c23)CCC4)ccc1O	.	.	-67.9	-82.7	.	.
COc1ccc(N=C2S/C(=C\c3ccc(OCC(=O)O)cc3)C(=O)N2CCc2c[nH]c3ccccc23)cc1	.	.	-80	.	.	.
CCN(CC)CCN(C(=O)c1ccco1)c1nc2cc(C)cc(C)c2s1	/	.	/	/	/	.
Cc1c(Cl)cnc(NC(=O)COC(=O)[C@@H](NC(=O)c2ccco2)C(C)C)c1Cl	.	11.2µM	.	.	/	.
NCCc1nnc(SCC(=O)Nc2cccc(Cl)c2)o1	.	.	.	/	.	.
O=C(COC(=O)c1c2c(nc3ccccc13)/C(=C\c1ccco1)CC2)NC1CCCC1	/	?	.	.	/	.
CCc1cccc(NC(=O)c2cc3c(=O)[nH]c4ccccc4c3n2C)c1	/	.	/	/	/	.
COc1ccc(NC(=O)c2c(N)no[n+]2[O-])cc1	.	.	.	.	.	.
CN(C)S(=O)(=O)c1cccc(NC(=O)COC(=O)c2ccc([N+](=O)[O-])o2)c1	.	25µM	.	.	.	.
CC(=O)N1c2ccccc2Oc2cc3ccccc3cc21	.	.	.	.	.	.
Cc1cccc(CS(=O)(=O)c2ncc(Cl)c(C(=O)Nc3nnc(C(C)C)s3)n2)c1	.	25.1µM	.	.	.	.
CCOc1ccc(N2C(=O)/C(=C/c3ccco3)N(C)C2=S)cc1	.	?	.	.	.	.
Cc1ccc(-c2nnc(Sc3nc4ccccc4o3)c3ccccc23)cc1	.	.	.	.	.	.
O=S(=O)(c1ccc(Cl)cc1)c1nc(-c2cccc(Br)c2)oc1NCc1ccccc1	/	.	/	/	/	.
Cc1[nH]c2c(C)cccc2c1CCNC(=O)c1ccc2c(c1[N+](=O)[O-])C(=O)c1ccccc1C2=O	.	.	-65	-92	.	.
COC(=O)N1C(=O)[C@@](c2ccccc2)(C2CCCC2)N1C(=O)OC	.	8.9µM	.	.	/	.
O=C(CN1C(=O)CC(c2ccco2)Sc2ccccc21)Nc1ccc(OC(F)(F)F)cc1 (stereo not given)	/	.	/	/	/	.
O=C(O)c1ccccc1-c1ccc(/C=C2\SC(=O)N(c3ccccc3)C2=O)o1	.	.	.	/	.	.
O=C(NCc1ccccn1)c1nn(-c2ccccc2F)nc1CO	/	.	/	/	/	.
COc1cccc(CN2CCNC(=O)C2CC(=O)O)c1OC (stereo not given)	.	?	.	.	.	.
O=C(CCNS(=O)(=O)c1cccc(Cl)c1)OCC(=O)N1CCN(C(=O)c2ccco2)CC1	.	50µM	.	.	/	.
SMILES	Eya2 inh	rTrxR1 inhibitor	Six1-Eya2 blk	CtBP-E1A blk	GALK inhibitor	TrxR1 substrate
CCOC(=O)c1c(-c2ccc(C)o2)csc1NC(=O)CSc1ncn[nH]1	.	40µM	.	.	.	.
COc1cc2[nH]c(=S)nc(NCc3ccc(C)cc3)c2cc1OC	.	.	-74	/	.	.
CCN1C(=O)[C@H]2[C@@H](c3ccc(-c4ccc(F)cc4)c(OC)c3)N[C@@](C)(C(=O)OC)[C@H]2C1=O	.	79.4µM	.	.	/	.
CCOC(=O)c1c2c(n(-c3ccc(OC)cc3)c1C)C(=O)C(=O)c1ccccc1-2	/	?	?	.	/	56.2µM
C=C1C(=O)O[C@@H]2[C@H]3O[C@]3(C)CC/C=C(\C)CC[C@@H]12	/	56µM	.	.	/	.
COc1ccccc1-n1c(SCC(=O)NC(C)(C)C)nnc1-c1ccco1	.	8.9µM	.	.	.	.
O=C(NCCN1CCOCC1)c1ccc2c(c1)N(Cc1c(F)cccc1Cl)C(=O)c1ccccc1S2	.	.	.	.	.	.
COC(=O)c1c(-c2ccc(Cl)cc2)noc1N1CCN(c2ccc(OC)cc2)CC1	/	.	/	/	/	.
O=S(NCc1ccco1)C12CC3CC(CC(C3)C1)C2 (stereo not given)	.	35.5µM	.	.	.	.
O=C(NCc1ccco1)/C(=C\c1ccco1)NC(=O)c1ccco1	.	50µM	.	.	.	.
Cn1nnnc1Sc1ncnc2scc(-c3cccs3)c12	.	44.7µM	/	/	/	.
CCOC(=O)C1CCN(C(=O)Nc2ccc3nc(-c4ccco4)c(-c4ccco4)nc3c2)CC1	.	3.2µM	?	.	.	.
Cc1cc(NC(=O)CSc2nnc(-c3ccc(O)cc3)o2)no1	.	.	?	.	.	.
Cc1cc(NC(=O)CN2C(=O)c3cccnc3Sc3ccccc32)ccc1Br	/	.	/	/	/	.
COc1cc(C(C2C(=O)CC(C)(C)CC2=O)C2C(=O)CC(C)(C)CC2=O)ccc1O	.	14µM	.	.	.	.
CN(C(=O)c1ccncc1)c1nnc(-c2ccccn2)s1	.	?	.	.	.	.
CC(C)(C)c1ccc(S(=O)(=O)/C=C/C#N)cc1	.	2.12µM!	/	/	/	.
Cc1cc2oc(=O)c(CC(=O)O)c(C)c2c2occ(-c3ccc(F)cc3)c12	/	.	/	/	/	.
CC(=O)CCc1oc2ccc(NC(C)=O)cc2c1-c1ccc(C)o1	.	20µM	.	.	.	.
C=C1[C@@H](O)[C@H](Cc2ccccc2)N(Cc2ccccc2Br)S1(=O)=O	/	14µM	.	.	/	.
CCOc1ccc(N2C(=O)CC(N3CCN(c4ccc([N+](=O)[O-])cc4)CC3)C2=O)cc1 (stereo not given)	.	25µM	.	/	.	.
O=C(NC(=S)NNC(=O)c1cnccn1)c1ccc(F)cc1	.	?	-92	/	.	.
CCOC(=O)c1ccc(N2C(=O)C=CC2=O)cc1	.	8.91µM	.	.	.	.
CCc1ccc(-n2nc(CO)c(C(=O)NC)n2)cc1	/	?	/	/	/	.

Assay outcomes from PubChem BioAssay.
